Hits are enriched below; roughly 2.9% of the tested compounds scored in any of these assays.
Wnt act: Wnt/beta-catenin pathway activation | Wnt/beta-catenin reporter cell assay, activator, plate reader | 300,000 tested, 1.2% active | AID 743398 | activation, % at 9.35 µM; in the data active means activation above about 30%, passing the limit was not always enough; inconclusive means no clear call, values can overlap the other calls;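 further: 0% = neutral control wells and 100% = positive control wells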
MITF TRPM1 inh: inhibitors of MITF-driven TRPM1 promoter in melanoma cells | SK-MEL-5 TRPM1 promoter luciferase, 24 h | inhibition, % at 12.5 µM | 330,000 tested, 0.83% active;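 active means mean inhibition across replicates of 60% or more, whatever share of single replicates reaches that level; inconclusive means some that reach 60%, reason not given; inactive means mean inhibition across replicates below 60%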
NSD2 inh: NSD2 (human) methyltransferase inhibition | O96028 | NSD2 peptide methylation, AlphaScreen, 120 min | inhibition, % at 12.5 µM | 310,000 tested, 0.54% active; in the data active means inhibition above about 50%
Target sequence (O96028 whole entry, looked up): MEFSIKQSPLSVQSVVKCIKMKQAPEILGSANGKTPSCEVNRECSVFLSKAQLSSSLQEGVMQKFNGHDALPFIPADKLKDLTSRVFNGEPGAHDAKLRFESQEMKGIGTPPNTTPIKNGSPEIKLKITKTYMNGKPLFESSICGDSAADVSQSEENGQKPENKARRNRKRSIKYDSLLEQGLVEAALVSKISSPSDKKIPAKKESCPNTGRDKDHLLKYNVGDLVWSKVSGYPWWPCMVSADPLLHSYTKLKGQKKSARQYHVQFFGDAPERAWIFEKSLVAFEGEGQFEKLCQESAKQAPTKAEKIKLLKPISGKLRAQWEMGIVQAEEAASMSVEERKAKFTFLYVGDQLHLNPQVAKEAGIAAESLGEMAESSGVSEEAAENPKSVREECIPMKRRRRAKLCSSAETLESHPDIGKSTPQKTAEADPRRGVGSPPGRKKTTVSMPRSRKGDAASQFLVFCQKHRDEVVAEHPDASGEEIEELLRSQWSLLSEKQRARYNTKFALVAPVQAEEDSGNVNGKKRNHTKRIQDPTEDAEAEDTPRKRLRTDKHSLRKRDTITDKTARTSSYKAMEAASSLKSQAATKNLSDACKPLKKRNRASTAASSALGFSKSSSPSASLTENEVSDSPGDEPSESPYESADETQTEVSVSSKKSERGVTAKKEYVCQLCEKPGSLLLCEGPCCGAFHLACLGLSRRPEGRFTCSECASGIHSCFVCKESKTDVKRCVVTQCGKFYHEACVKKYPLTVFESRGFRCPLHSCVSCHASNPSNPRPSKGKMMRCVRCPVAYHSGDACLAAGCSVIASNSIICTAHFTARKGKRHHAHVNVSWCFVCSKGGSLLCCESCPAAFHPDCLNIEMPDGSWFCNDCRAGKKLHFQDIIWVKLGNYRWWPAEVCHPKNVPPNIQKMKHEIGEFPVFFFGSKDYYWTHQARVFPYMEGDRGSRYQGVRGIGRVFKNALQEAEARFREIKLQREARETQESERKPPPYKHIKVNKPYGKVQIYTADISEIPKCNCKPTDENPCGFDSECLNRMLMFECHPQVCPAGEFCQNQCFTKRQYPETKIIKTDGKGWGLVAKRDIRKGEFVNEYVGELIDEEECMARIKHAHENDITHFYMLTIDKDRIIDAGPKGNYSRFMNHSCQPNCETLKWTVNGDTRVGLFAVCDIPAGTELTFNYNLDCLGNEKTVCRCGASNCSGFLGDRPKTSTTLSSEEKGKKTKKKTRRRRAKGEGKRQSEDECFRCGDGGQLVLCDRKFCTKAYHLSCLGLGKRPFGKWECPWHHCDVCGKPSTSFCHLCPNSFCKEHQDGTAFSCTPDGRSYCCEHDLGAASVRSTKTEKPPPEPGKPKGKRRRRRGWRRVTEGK
MITF TRPM1 HTS: activators of MITF-driven TRPM1 promoter activity in SK-MEL-5 cells | SK-MEL-5 TRPM1-promoter luciferase, 24 h; % of positive control, neutral wells = 0 | activation, % at 12.5 µM | 300,000 tested, 0.75% active | AID 588334;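 active means mean activation of at least 80% with every replicate also reaching 80%; inconclusive means mean reaches 80% but some replicate falls short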;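 further: 0% = neutral control wells and 100% = parthenolide positive control wells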
Glyco luc inh: N-linked glycosylation inhibition. D54 ERlucT glycosylation luciferase reporter, 24 h; percent of 100 nM tunicamycin response. reporter increase, % at 12.5 µM. 360,000 tested, 0.23% active. AID 588692;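 active means mean luciferase reporter signal, scaled so untreated is 0 and the glycosylation-blocking control 100, at or above a set limit in every replicate; inconclusive means mean reaches the limit but not every replicate does; inactive means mean below the limit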;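 further: luciferase carries N-glycosylation sites so blocking glycosylation raises the light; 0% = median of neutral control wells and 100% = median of 100 nM tunicamycin wells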
PfHsp90 yeast 2: inhibits growth of yeast expressing Plasmodium falciparum Hsp90. S. cerevisiae expressing PfHsp90, BacTiter-Glo ATP, 48 h; yeast lacking PDR1 and PDR3 efflux regulators. inhibition, % at 9.4 µM. 310,000 tested, 0.32% active;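 active means every replicate shows inhibition above about 80%, whatever the replicate mean, limit read from the data; inconclusive means mean inhibition reaches the set limit but some replicate falls short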;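 further: 0% = DMSO neutral controls and 100% = 20 µM radicicol positive controls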
Active calls of the source: *; ? = inconclusive; nt = no result given.

SMILES	Wnt act	MITF TRPM1 inh	NSD2 inh	MITF TRPM1 HTS	Glyco luc inh	PfHsp90 yeast 2
Cc1ccc(C(=O)CN2C(=O)NC3(CCCCCC3)C2=O)c(C)c1	24	-111	0	115*	-1	nt
Cc1ccc(N2C(=O)C3C4C=CC(CNC(=S)N5CCN(c6ccccn6)CC5)(O4)C3C2=O)cc1 (stereo not given)	-2	13	nt	-16	0	104*
C=C(C)CSc1nc2sc3c(c2c(=O)n1-c1ccc(OC)cc1)CCN(C)C3	0	nt	1	nt	nt	nt
O=C(Nc1ccc(F)cc1)Nc1ccc(Cl)cn1	nt	-87	-2	?	-1	8
C=CC(=O)NC1CCCCN(CCC)C1=O (stereo not given)	1	nt	nt	nt	nt	nt
Cc1ccc(OCCSc2ncccn2)c(C)c1	11	-162	nt	153*	-10	nt
CCCCCn1c(CN2CCN(C(=O)c3ccco3)CC2)nc2c1c(=O)n(C)c(=O)n2C	61*	nt	nt	nt	6	-16
CCOc1ccc(CNc2nc3ccccc3n2C)cc1	15	-22	10	33	-2	26
COc1ccccc1CN1C(=O)CNC1=S	nt	-11	2	10	3	2
O=C(OCC(=O)N1CCC(Cc2ccccc2)CC1)c1ccccc1O	-3	-87	0	90*	-3	-22
Cc1cc(C)cc(C(=O)O/N=C(\N)c2ccc(Br)cc2)c1	nt	-18	-1	21	1	-10
COC(=O)c1nn(-c2ccc3c(c2)CCN3C(C)=O)cc1O	nt	72*	2	-72	-21	-25
CCn1c(C)cc(/C=C2/SC(=O)N(C(C)C(=O)OC)C2=O)c1C (stereo not given)	47*	-79	35	?	-2	-13
Cc1ccc(NC(=O)C(=O)c2c[nH]c3ccccc23)cc1	64*	-69	1	nt	-5	-3
Cc1ccc(S(=O)(=O)NCC(=O)N2CCN(c3ccccn3)CC2)cc1C	nt	nt	-10	nt	nt	nt
O=c1cc(-c2ccc(O)cc2)oc2ccc(O)cc12	56*	-82	0	78	5	15
COc1ccc(C(CCNCc2ccc(OC(C)C)cc2)c2ccccc2OC)cc1 (stereo not given)	-12	87*	16	-84	-13	-32
C/C(=N\Nc1nc2ccccc2s1)c1cccs1	?	16	6	-12	-18	-40
COc1ccc(S(=O)(=O)NCc2ccccn2)c(C)c1C	0	10	0	nt	0	-33
CCCC(=O)c1ccc(N2CCCC2)c(F)c1	49*	-59	-5	68	-1	16
Cc1cc(NC(=O)Nc2ccc3c(ccn3C)c2)sn1	25	-98	nt	106*	1	11
CN1CCN(Cc2cc(COCc3ccccc3)c3cccnc3c2O)CC1	-5	79*	nt	-79	-8	18
COC(=O)c1ccc(CSc2nc3ccccc3o2)cc1	nt	-39	nt	42	2	-9
COc1ccc(Cl)cc1-c1nc(N)nc(N(C)C)n1	-7	0	1	-1	3	-2
CCOc1ccc(NC(=S)N(CCc2c(C)[nH]c3ccccc23)Cc2ccco2)cc1	-4	17	nt	-13	-4	3
SMILES	Wnt act	MITF TRPM1 inh	NSD2 inh	MITF TRPM1 HTS	Glyco luc inh	PfHsp90 yeast 2
CCc1cc(=O)oc2cc(C)cc(OC(C)C(=O)NC(Cc3c[nH]c4ccc(O)cc34)C(=O)O)c12 (stereo not given)	-1	6	nt	-3	2	26
CCc1nnc2c3cnn(-c4ccccc4)c3ncn12	?	-81	-3	99*	1	2
CC(=O)Nc1cccc(NC(=O)CSc2ncc(C(=O)Nc3ccc(F)cc3)c(=O)n2C)c1	-1	47	4	-48	11	nt
O=C(c1cc(-c2ccccc2Cl)on1)N1CCCC1	8	6	-3	-8	-17	-91
NC(=O)c1ncn([C@@H]2O[C@H](C(=O)N[C@H](Cc3c[nH]c4ccccc34)C(=O)N3CCN(C(=O)N4CCCCC4)CC3)[C@@H](O)[C@H]2O)n1	-1	nt	nt	nt	nt	nt
CCCCn1c(SCC(=O)Nc2cc(C)on2)nc2cc(S(N)(=O)=O)ccc21	-1	-4	-1	8	0	nt
O=C(CNS(=O)(=O)c1cccc2ccccc12)N1CCN(c2ncccn2)CC1	nt	nt	-2	nt	nt	nt
O=C(NC(=O)c1ccccc1)Nc1ccc(Cl)cn1	35*	-43	-2	53	-8	2
COCCCn1[nH]c2c3c(ccc2c1=O)C(=O)c1ccccc1C3=O	nt	61*	19	-60	6	-62
COC(=O)c1ccc(NC(=O)c2nc(S(=O)(=O)Cc3cccc(C)c3)ncc2Cl)cc1	-13	94*	nt	-94	-3	109*
COC(=O)c1ccc(-n2c(C)cc(C(=O)CCl)c2C)cc1	0	87*	4	-86	12	-71
Cc1ccccc1N(C)C(=O)C1CCCN1S(=O)(=O)c1cccc2cccnc12 (stereo not given)	nt	nt	-6	nt	nt	nt
COc1ccccc1Cn1[nH]nnc1=S	4	9	101*	-9	1	-10
COc1ccc(CCN2C(=O)C=CC2=O)cc1OC	-8	24	-1	nt	-7	104*
COc1ccc(-c2csc(C3=C(O)CN(Cc4ccc(Cl)cc4)C3=N)n2)cc1OC	0	1	-2	1	3	-18
C=CCn1c(C)cc(C(=O)Cn2ncc(Cl)c(Cl)c2=O)c1C	0	67*	7	-68	5	8
COc1ccccc1N(C(=O)CCl)c1cn(C(C)=O)c2ccccc12	-11	63*	1	-63	-7	13
C[C@@H]1ON(C)[C@H]2C[C@H]3c4[nH]c5cccc(Br)c5c4CCN3C(=O)[C@@H]12	-5	nt	nt	nt	nt	nt
O=C(Nc1ccccc1)N1CCc2ccccc2C1	54*	-32	nt	32	-2	9
COC(=O)[C@]12C[C@H](CC(=O)NCCC(C)C)C(=O)N(Cc3ccccc3)C1=C[C@H](C1CCCC1)O[C@@H]2C	0	nt	nt	nt	nt	nt
COc1ccc2[nH]cc(C(=O)CCl)c2c1	1	91*	-1	-91	-16	-4
CCCOc1ccc(NC(=O)CC2C(=O)N(c3ccc(OCC)cc3)C(=S)N2C2CC2)cc1 (stereo not given)	-2	75*	0	-77	nt	-13
O=C(COC(=O)c1ccc([N+](=O)[O-])o1)Nc1cccc(S(=O)(=O)N2CCCCC2)c1	-1	0	4	0	3	nt
Cc1cc(C)c2c(NC(=S)NC(=O)c3ccccc3)n[nH]c2n1	1	4	27	-7	0	1
CC(=O)Nc1ccc(NC2=CC(=O)c3ccccc3C2=O)cc1	13	42	11	-35	-2	-7
N#Cc1ccccc1OCc1nnc(-c2ccccc2Br)o1	29	-145	-6	159*	-6	-37
Cc1ccc(C(=O)C2CCN(CC(=O)N(C)C3CCCCC3)CC2)cc1	nt	nt	4	nt	nt	nt

Screens (PubChem BioAssay)
